SARS PLpro yeast – inhibitors of SARS-CoV papain-like protease in yeast | AID 485353 | Potency, µM (titrated, usually from 32.9 µM), for the others: at the highest dose activity, positive = growth rescue, usual class: activators | S. cerevisiae expressing SARS-CoV PLpro, growth rescue | 330,000 tested, 0.19% active; calls by dose curve; note: potency is the fitted concentration of half-maximal effect; 0% is about no effect; nearly all actives have a fitted effect of over 55% in size
Tb PYK inh – inhibitors of Trypanosoma brucei pyruvate kinase; Potency, µM (titrated, usually from 76.8 µM), inactives show at the top dose activity, negative = inhibition, actives largely listed as inhibitors; TbPYK enzyme, Kinase-Glo Plus ATP luminescence, 45 min; 410,000 tested, 0.12% active; note: potency is the fitted concentration of half-maximal effect; % is set by controls: 0 for no effect and ±100 for the full control effect; nearly all actives have a fitted effect of over 50% in size
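Activity of T. brucei pyruvate kinase was followed by Kinase-Glo Plus luminescence after the enzyme reacted 45 min at room temperature with 130 uM ADP (final) and substrate. Test compounds were added before ADP at multiple concentrations.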
NS1 inh – blocks influenza NS1 protein function | Potency, µM (highest dose often 46.1 µM), inactives show top-dose activity, positive = more growth | 270,000 tested, 0.4% active; calls by dose curve; note: potency is the fitted concentration of half-maximal effect; actives are rising curves; nearly all actives have a fitted effect of over 50% in size
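Read-out: OD600 growth recovery of NS1-expressing budding yeast. Cells grown overnight at 30C in -URA glucose medium, washed, resuspended and diluted 1:100 in 2% galactose assay medium, pH 6.0. Same strain lacking NS1 served as positive control.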
LmPK inhibitor – blocks Leishmania mexicana pyruvate kinase activity. 290,000 tested, 0.37% active. purified LmPK, Kinase-Glo ATP luminescence, 1 h. Potency, µM (doses to about 57.5 µM), without a hit: at the top dose activity change, negative = inhibition, actives largely listed as inhibitors; note: potency is the fitted concentration of half-maximal effect; % is set by controls: 0 for no effect and ±100 for the full control effect
Target sequence (Q27686 whole entry, looked up): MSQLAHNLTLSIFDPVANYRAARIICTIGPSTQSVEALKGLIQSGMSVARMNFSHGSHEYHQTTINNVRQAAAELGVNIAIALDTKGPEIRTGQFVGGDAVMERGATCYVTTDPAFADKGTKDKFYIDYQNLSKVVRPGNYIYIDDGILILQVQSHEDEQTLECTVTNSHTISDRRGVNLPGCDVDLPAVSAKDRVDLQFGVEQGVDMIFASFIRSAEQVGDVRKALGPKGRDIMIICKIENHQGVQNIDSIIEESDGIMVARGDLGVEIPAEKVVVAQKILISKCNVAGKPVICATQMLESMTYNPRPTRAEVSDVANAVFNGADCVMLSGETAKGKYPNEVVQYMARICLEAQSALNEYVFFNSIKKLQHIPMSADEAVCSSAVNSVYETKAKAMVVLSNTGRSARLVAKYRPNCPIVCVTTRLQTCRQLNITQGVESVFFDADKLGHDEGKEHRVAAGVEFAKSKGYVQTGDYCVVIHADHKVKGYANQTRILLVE
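Screened at intermediate enzyme activity to detect both inhibitors and activators: LmPK at 0.1 nM, with a 0.5 nM enzyme column as activation reference. PEP 0.5 mM, ADP 0.1 mM; ATP detected by luminescence after 1 h.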
Shiga inhibitor – inhibitors of Shiga toxin in Vero cells; Vero cells, Shiga toxin protein synthesis inhibition reporter; inhibition, % at 38.7 µM; 290,000 tested, 9.2% active; AID 2315; in the data active = inhibition mostly above about 28%, no sharp cut-off; inactive = mostly below about 43%; note: 0% is about no effect
CHX counter – counter-screen for Shiga toxin inhibitors: cycloheximide protein synthesis inhibition. cell reporter, cycloheximide protein synthesis inhibition counterscreen. max response, %. 300,000 tested, 12% active. AID 2314; in the data active = max response mostly above about 13%, no sharp cut-off; inactive = mostly below about 14%; note: read at 38.3 µM for the half of the compounds with a filed dose; 0% is about no effect
* hit, by the source's call; ? = inconclusive; . = no result shown. Many of the other results were omitted from the sample, so hits are more common in it than they were. Unless noted, calls come from the whole dose curve; as a rule, active = well fitted curve in the direction sought with a large enough effect; inconclusive = small, poorly fitted or top-dose-only effect, or another doubt; inactive = no such curve, though single readings can be large; an effect the other way counts as inactive or inconclusive.

SMILES	SARS PLpro yeast	Tb PYK inh	NS1 inh	LmPK inhibitor	Shiga inhibitor	CHX counter
CCCOc1ccc(C(=O)Nc2ccc3c(c2)OCO3)cc1	-2.4%	-13.7%	-7.5%	-12.7%	121.8*	48.9*
COc1ccc(C(=O)OCCN2CCCCC2)cc1	3.2%	-2.4%	.	8.2%	51.3*	48.2*
COc1ccccc1C(=O)Nc1nc(-c2cccs2)c(NC(C)=O)s1	11.1%	-1.3%	3.1%	-3.4%	56.9*	30.1*
C/C(=N\NC(=O)c1ccccc1O)C1C(=O)c2ccccc2C1=O	14.1%	.	-195.6%	-6.3%	35.7	29.4*
CC12CC(NC(=O)N1c1cccc(C(=O)N3CCCCC3)c1)c1ccccc1O2 (centres undefined)	1.2%	-4.2%	13.1%	-11.3%	-14.4	-1.5
Cc1c(C(=O)N/N=C/c2cccs2)nnn1-c1nonc1N	4.2%	0.2%	-9.5%	2.2%	52.3*	6.0
Oc1cccc(/C=N/Nc2ccc(Cl)nn2)c1	-2.1%	0.1%	-38.4%	-5.1%	68.1*	41.6*
Cc1ccc(C)c(Nc2ncnc3nc[nH]c23)c1	-6.2%	-4.3%	-7.7%	-3.0%	-15.1	-6.6
COc1ccc(/C(C)=N/N2CCCCC2)c(O)c1	1.2%	1.6%	4.0%	0.3%	28.7	11.8*
N#Cc1ccccc1Cn1c(=O)n(-c2ccc(F)c(Cl)c2)c(=O)c2sccc21	.	0.9%	.	.	.	.
CN(C)c1cc(O)c(C(=S)Nc2ccccc2)c(N(C)C)c1	-11.9%	-0.8%	0.3%	-0.1%	40.9*	21.9*
O=C(CN1CCN(CC(=O)Nc2ccccn2)CC1)Nc1ccccn1	7.4%	-3.9%	-2.6%	0.4%	-10.2	-3.0
COc1ccc(Cc2nnc(Nc3ccc(C)cc3)o2)cc1OC	-2.2%	1.7%	-66.4%	7.7%	-8.9	-2.7
O=C(Nc1ccccc1O)c1cc(S(=O)(=O)N2CCCC2)ccc1Cl	.	1.8%	.	.	.	.
CCn1nc(NC(=O)c2ccco2)c2cc3cc(C)ccc3nc21	-3.6%	0.2%	-1.8%	8.2%	28.0	9.8*
CCOc1cc(/C=N/NC(=O)c2ccccn2)ccc1OC(=O)c1cccs1	?	-5.7%	13.3%	0.3%	42.9*	28.4*
C/C(=N/NC(=O)c1ccc(C)s1)c1cccc(NC(=O)c2ccoc2C)c1	-8.1%	-5.0%	3.2%	-12.0%	36.6	32.3*
O=C(Nc1ccc2c(c1)CCC2)Nc1ccc(F)cc1F	-2.2%	-6.3%	-3.4%	-11.2%	73.5*	67.3*
Cc1cc(C)cc(NC(=O)C2CCN(c3cc(C)nc4c(-c5ccc(Cl)cc5)c(C)nn34)CC2)c1	.	-2.1%	.	.	.	.
COc1ccc(/C=C2/C(=O)N=C(N)N2C)cc1OC	-3.9%	-3.2%	9.2%	3.0%	10.9	1.0
O=[N+]([O-])c1cccc(/C=N/n2cnnc2)c1O	-38.5%	-1.3%	-41.5%	-2.9%	-12.7	3.8
CCOC(=O)Nc1nc2ccc(Cn3cccc3)cc2[nH]1	.	-1.5%	.	.	.	.
COCCn1c(SCc2nc3ccccc3s2)nc2ccccc21	2.2%	-10.2%	-37.1%	-3.7%	146.7*	36.7*
Cc1cc(C(=O)COC(=O)c2ccc(N)c([N+](=O)[O-])c2)c(C)n1Cc1ccc2c(c1)OCO2	-0.2%	4.0%	-1.1%	1.3%	-6.6	0.8
C#CCC(Cc1cnc2nc(N)nc(N)c2n1)c1ccc(C(=O)N[C@@H](CCC(=O)O)C(=O)O)cc1 (some centres undefined)	.	-3.0%	.	.	.	.
SMILES	SARS PLpro yeast	Tb PYK inh	NS1 inh	LmPK inhibitor	Shiga inhibitor	CHX counter
COc1ccccc1CNC(=O)C1CCCN(c2nnc(-n3c(C)ccc3C)s2)C1 (centres undefined)	.	-10.3%	.	.	.	.
COc1cccc(CNC[C@H]2O[C@@H](n3ccc(N)nc3=O)[C@H](O)[C@@H]2O)c1OCc1ccc(F)cc1Cl	.	3.2%	.	.	.	.
CCS(=O)(=O)Nc1cccc(-c2nc3cccnc3s2)c1C	0.3%	4.6%	-12.6%	5.1%	72.7*	29.8*
COc1ccccc1Nc1nc(-c2cccc([N+](=O)[O-])c2)cs1	-1.3%	1.0%	7.7%	2.1%	59.4	46.7*
Cc1onc(-c2ccccc2Cl)c1C(=O)Nc1nnc(-c2ccc(Br)cc2)s1	-0.5%	2.5%	?	-1.5%	13.8	21.8*
Cc1ccc(-n2nc3c(c2NC(=O)c2ccc4c(c2)OCO4)CS(=O)(=O)C3)c(C)c1	4.3%	-13.6%	-0.5%	-0.9%	-9.0	-4.2

Source: PubChem BioAssay
